TDP1 cell CPT: growth inhibition of DT40 Tdp1-/-;hTDP1 cells with camptothecin (screen for TDP1 inhibitors); chicken DT40 Tdp1-/-;hTDP1 cells + 20 nM CPT, ATP luminescence, 48 h; Potency, µM (highest dose often 46.2 µM), for inactives: at the highest dose activity change, negative = growth inhibition, most hits filed as inhibitors; 420,000 compounds, 12% hits; AID 686979; further: potency means the concentration at half of the fitted maximal effect; on the % scale 0 is the no-effect control and ±100 the full control effect; nearly all actives have a fitted effect of over 55% in size
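Chicken DT40 Tdp1-/- cells complemented with human TDP1, 400 cells/well, exposed to compounds plus 20 nM camptothecin for at least 48 h at 37 C; viability read as ATP content by CellTiter-Glo luminescence.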
IL-1B inflam inh: blocks inflammasome-driven IL-1 beta release. THP-1 LPS/ATP IL-1B secretion, AlphaLISA, 16 h; active compounds read low. activity change, % at 57.5 µM. 360,000 compounds, 4.7% hits; in the data active means activity change below about -50%; inconclusive means mostly about -30% to -49%; further: on the % scale 0 is the no-effect control and ±100 the full control effect
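Secreted IL-1B measured by AlphaLISA bead assay after 16 h compound exposure of THP-1 cells; compounds (final up to 57.5 uM) added 1 h before LPS (250 ng/mL) and ATP (1.25 mM) stimulation; lower signal means less secretion.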
DT40 TDP1 no CPT: qHTS for Inhibitors of human tyrosyl-DNA phosphodiesterase 1 (TDP1): qHTS in cells in absence of CPT; DT40 Tdp1-/- hTDP1 cells, no CPT, ATP luminescence, 48 h; Potency, µM (doses to about 46.2 µM), inactives show at the top dose activity change, negative = growth inhibition, usual class: inhibitors; 420,000 compounds, 15% hits; further: potency means the concentration at half of the fitted maximal effect; on the % scale 0 is the no-effect control and ±100 the full control effect; nearly all actives have a fitted effect of over 55% in size
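Luminescent ATP content (CellTiter-Glo) served as the growth readout. Knockout chicken DT40 cells expressing human TDP1 were exposed to compounds without camptothecin for a minimum 48 hr at 37 °C.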
HepG2 tox: HepG2 cytotoxicity, counter-screen for TGF-b inhibitors. HepG2 CAGA-GFP viability, ATP luminescence, 18 h. Potency, µM (highest dose often 46.1 µM), inactives show at the highest dose activity change, negative = cytotoxicity, most hits filed as cytotoxic. 410,000 compounds, 0.76% hits. AID 588856; further: potency means the concentration at half of the fitted maximal effect
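CellTiter-Glo luminescence gave cytotoxicity after 18 hours at 37 degrees C. The cells were HepG2 CAGA-GFP in 1% FBS DMEM, stimulated with 500 pg/mL TGF-beta after compound addition. %Activity was normalised to no-cell wells (complete cell-killing) and DMSO (no toxicity), and curves were fitted and classified.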
TGFb inhibitor: TGF-b pathway inhibition. HepG2 CAGA-GFP TGF-b/SMAD3 reporter, GFP fluorescence, 18 h; TGF-beta stimulated, 500 pg/mL final. Potency, µM (doses to about 46.1 µM), without a hit: at the top dose activity, negative = inhibition, hits mostly inhibitors. 410,000 compounds, 1.2% hits; further: potency means the concentration at half of the fitted maximal effect; on the % scale 0 is the no-effect control and ±100 the full control effect; nearly all actives have a fitted effect of over 65% in size
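Cell-based qHTS in HEPG2 carrying a CAGA-GFP Smad reporter; compounds added before 500 pg/mL final TGF-beta, 18 h incubation at 37 degrees C, GFP fluorescence quantified per cell by imaging cytometry.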
TDP1 block: inhibitors of human tyrosyl-DNA phosphodiesterase TDP1 | 350,000 compounds, 0.28% hits | recombinant TDP1, AlphaScreen DNA substrate cleavage | Potency, µM (highest dose often 130 µM), for the others: at the top dose activity change, negative = inhibition, most hits filed as inhibitors | Q9NUW8; further: potency means the concentration at half of the fitted maximal effect; on the % scale 0 is the no-effect control and ±100 the full control effect; nearly all actives have a fitted effect of over 40% in size
Target sequence (Q9NUW8 whole entry, looked up): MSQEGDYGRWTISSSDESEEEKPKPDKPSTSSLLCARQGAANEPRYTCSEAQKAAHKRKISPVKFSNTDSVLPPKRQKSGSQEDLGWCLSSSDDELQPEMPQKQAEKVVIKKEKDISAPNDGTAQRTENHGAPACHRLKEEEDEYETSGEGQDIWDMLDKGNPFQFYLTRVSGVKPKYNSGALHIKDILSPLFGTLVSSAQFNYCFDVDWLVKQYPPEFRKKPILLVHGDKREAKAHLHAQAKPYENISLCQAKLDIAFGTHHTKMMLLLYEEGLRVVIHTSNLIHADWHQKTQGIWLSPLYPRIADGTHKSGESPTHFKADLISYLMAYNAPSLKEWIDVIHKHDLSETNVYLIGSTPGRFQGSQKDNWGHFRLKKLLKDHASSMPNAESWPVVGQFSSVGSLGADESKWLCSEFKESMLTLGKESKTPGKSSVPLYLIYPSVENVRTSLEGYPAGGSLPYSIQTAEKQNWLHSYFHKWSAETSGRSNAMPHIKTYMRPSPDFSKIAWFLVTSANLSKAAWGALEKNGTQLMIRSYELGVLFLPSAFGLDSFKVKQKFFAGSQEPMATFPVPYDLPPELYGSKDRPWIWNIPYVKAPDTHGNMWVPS
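AlphaScreen read-out: signal falls as enzyme removes the 3' tyrosine-FITC from a 5'-biotinylated DNA oligo (15 nM, 5 min, RT). Enzyme was E. coli-made recombinant Tdp1 at 1 nM, exposed to compound for 15 min beforehand; beads 10 ug/ml, 10 min.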
* hit, by the source's call; ? = inconclusive; / = no result shown; [ ] = dose if it differs, or a comment. Only some compounds are listed: those with a hit (about 19% of all), similar ones and a draw of the others. Unless noted, the call rests on the fitted dose curve; in most records, active means well fitted curve in the direction sought with a large enough effect; inconclusive means small, poorly fitted or top-dose-only effect, or another doubt; inactive means no such curve, though single readings can be large; an effect the other way counts as inactive or inconclusive.

SMILES	TDP1 cell CPT	IL-1B inflam inh	DT40 TDP1 no CPT	HepG2 tox	TGFb inhibitor	TDP1 block
C=C1CC[C@@H]2O[C@@]2(C)CC[C@H]2[C@H]1CC2(C)C	2.7%	/	0.7%	/	/	4.8%
COc1ccc(-c2cnc(N)nc2-c2ccc(OCc3ccccc3)cc2O)cc1	?	?	?	-29.4%	12.6µM*	6.3%
C[Si](C)(C/C=C/CC[C@H](O)C1=CCCCC1=O)c1ccccc1	/	/	/	/	/	8.1%
COCCNC(=O)c1cc2c(c(-c3cccc(-c4cc5ccccc5o4)c3)n1)[C@@H](CCO)N(S(=O)C(C)(C)C)C2 (stereo partly drawn)	16.4µM*	-19.2	?	-20.9%	?	/
Clc1cccc(Cc2c(-c3ccccc3)nc3ccc(Cl)cn23)c1	?	52.8	?	-31.1%	?	/
O=C(Nc1ccc(F)c(Cl)c1)c1cc(-c2ccco2)on1	-0.8%	-3.7	?	-0.8%	-16.1%	7.3%
Cc1ccc(NC(=O)Cn2c(=O)n(CCC(=O)N3CCc4ccccc4C3)c(=O)c3ccccc32)cc1	18.4µM*	/	16.4µM*	7.3%	22.9%	0.9%
Cc1ccc(C(=O)N2CCC(C(=O)NC3CCCCCC3)CC2)cc1	-11.6%	20.6	-12.8%	3.5%	0.8%	-2.4%
Cc1ccc(OCCSc2nc3ccccc3n2CC(=O)N2CCOCC2)c(C)c1	?	/	?	-11.3%	7.3%	2.9%
CC(=O)Nc1ccc(C)cc1-c1nc2ccccc2n(Cc2cccc(Br)c2)c1=O	-17.8%	/	-11.4%	-0.8%	?	11.4%
CCCN(CCC)C(=O)Cn1c(=O)n(-c2cccc(OC)c2)c(=O)c2c(C)c(C(=O)N(C)C)sc21	-8.1%	/	-3.3%	4.2%	0.9%	0.5%
Nc1c(OS(=O)(=O)c2ccccc2)cccc1OS(=O)(=O)c1ccccc1	-22.4%	?	?	-14.3%	-10.4%	/
COc1ccc(C(C(=O)NC2CCCCC2)N(Cc2ccco2)C(=O)c2snc(C(N)=O)c2N)cc1 (stereo not drawn)	?	-68.4*	?	-25.2%	-25.2%	1.9%
COc1ccc(-c2nnc(SCC(=O)Nc3ccc(F)cc3)s2)cc1	5.0%	/	-18.4%	-22.1%	-14.5%	3.3%
Cc1ccc(C)c(NC(=O)CSc2cccc3cccnc23)c1	1.7%	3.4	-5.9%	-36.1%	7.9%	1.4%
CCOc1ccc(NC(=O)CN2C(=O)NC(C)(c3ccc(OC(F)F)cc3)C2=O)cc1 (stereo not drawn)	18.4µM*	-67.1*	23.1µM*	1.1%	-1.5%	2.4%
CN(C)c1ccccc1C(=O)c1ccccc1N(C)C	4.61µM*	24.4	4.11µM*	-9.1%	-2.9%	7.8%
O=C(CSc1ncn[nH]1)N1N=C2/C(=C/c3ccccc3)CCCC2C1c1ccccc1 (stereo not drawn)	?	-12.5	?	-43.6%	?	11.0%
Cc1ccc(S(=O)(=O)N2CCN(S(=O)(=O)c3ccccc3)C2c2ccc(N(C)C)cc2)cc1 (stereo not drawn)	16.4µM*	9.7	?	-3.8%	-0.6%	5.1%
CC1=CC(C)(C)NC(=S)N1c1ccc(C)cc1	20.6µM*	7.9	23.1µM*	0.1%	-25.3%	7.5%
CCc1ccc(NC(=O)Cn2c(=O)n(-c3cc(OC)c(OC)c(OC)c3)c(=O)c3ccccc32)cc1	3.7%	/	8.7%	5.6%	0.0%	-0.9%
CC1CCN(S(=O)(=O)c2ccc3c(c2)CCN3C(=O)Nc2ccccc2Br)CC1	-34.3%	/	-13.3%	2.4%	/	0.0%
O=C(Cn1cc2ccccc2n1)N1CCOc2ccc(C(O)C3CCCCC3)cc2C1 (stereo not drawn)	-2.8%[9.04 µM]	/	?	/	/	/
Cc1ccc(S(=O)(=O)N2CCOCC2)cc1C(=O)OCC(=O)NC1CCCC(C)C1C (stereo not drawn)	14.6µM*	19.8	4.61µM*	-5.0%	-9.1%	-7.4%
CC(C)(C)c1ccc(C(=O)Nc2ccc(S(N)(=O)=O)cc2)cc1	?	-76.1*	?	-46.0%	?	4.1%
SMILES	TDP1 cell CPT	IL-1B inflam inh	DT40 TDP1 no CPT	HepG2 tox	TGFb inhibitor	TDP1 block
CC(C)[C@H](NC(=O)N1CCn2c1nc1ccccc12)C(=O)N1CCCCC1	-28.9%	11.3	-12.5%	-2.3%	-27.0%	1.0%
Cc1ccc(NC(=O)C2CCN(C(=O)c3cccs3)CC2)cc1	2.3%	-6.0	-5.0%	-33.6%	7.3%	1.2%
Cc1ccc(C2=NS(=O)(=O)N(C)C(C(=O)Nc3ccc4c(c3)OCO4)=C2)cc1	?	11.0	?	-27.0%	?	/
O=C(c1cnc(N2CCCCC2)c2ccccc12)N1CCN(c2ccccc2F)CC1	16.4µM*	/	?	-31.7%	?	2.2%
CCc1ccc2oc(C(=O)N3CCN(c4ccccc4OC)CC3)cc(=O)c2c1	5.17µM*	-14.5	9.2µM*	-24.3%	?	/
CC(C)(C)OC(=O)NCCCC[C@H](NC(=O)c1nc[nH]c1C(=O)NCc1ccc(CNC(=O)OC(C)(C)C)cc1)C(=O)OC(C)(C)C	?	-16.9	16.4µM*	-14.1%	?	/
CNS(=O)(=O)c1ccc2c3c(cccc13)C(=O)N2C	-21.2%	-83.9*	-10.9%	-16.9%	7.6%	/
O=C(Oc1cc(=O)oc2ccccc12)c1ccccc1	2.59µM*	16.6	2.31µM*	0.5%	-2.2%	0.0%
O=C(Nc1nc(-c2ccc(F)cc2)cs1)C1CCN(C(=O)c2ccc(F)cc2)CC1	6.51µM*	-83.6*	5.8µM*	-50.9%	?	2.5%
Cn1c(N)c(C(=O)c2ccccc2)c(=O)n(C)c1=O	-1.2%	27.0	9.1%	-17.9%	-5.7%	6.6%
O=S(CC(O)c1ccccc1)c1ccccc1 (stereo not drawn)	?	5.8	16.4µM*	-10.1%	-3.0%	/
COC/C=C/C1=CC2=CC(=O)C(C)(OC(=O)c3cnc4ccccc4n3)C(=O)C2=CN1CCc1c[nH]c2ccccc12 (stereo not drawn)	/	/	/	/	/	-2.6%[12.3 µM]
CCC1CN(C(=O)N2CCC(C(=O)NCc3cccc(F)c3)CC2)c2cc(C)ccc2O1 (stereo not drawn)	20.6µM*	/	16.4µM*	-23.4%	?	1.3%
O=C(NCc1cccnc1)c1cccc(S(=O)(=O)Nc2ccc(F)cc2)c1	?	11.5	?	-29.3%	1.7%	1.4%
O=C(c1ccc(N2CCC(NCCCn3ncc4ccccc43)CC2)cc1)N1CCc2ccccc2C1	5.5%[9.04 µM]	/	?	/	/	/
Cc1ccc2onc(CNC(=O)NCc3ccccc3)c2c1	-28.2%	/	-1.7%	-26.8%	-19.6%	-2.6%
COc1ccc(-c2cc3c(=O)n(CC(=O)Nc4ccc(Br)c(C)c4)ccn3n2)cc1OC	-21.7%	/	-29.8%	2.1%	-10.8%	-1.2%
Cc1nc2ccc(S(=O)(=O)NCC(=O)Nc3ccc(F)cc3F)cc2s1	17.4%	/	-11.0%	-1.9%	/	-2.5%

Compound activity from PubChem.
